Screens deposited in PubChem BioAssay by National Center for Advancing Translational Sciences (NCATS).
This is a sample that favours compounds with a hit; in the whole collection about 2.5% have one here.
Cruzain Triton – blocks cruzain activity in presence of Triton detergent; Potency, µM, for the others: max response, negative = inhibition, actives largely listed as inhibitors; AID 1478; hit rate 0.43% among 200,000; P25779; purified cruzain, Z-FR-AMC fluorescence, 0.01% Triton;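 further: plate controls were neutral wells for no effect and buffer without enzyme for full effect; nearly all actives have a fitted effect of over 40% in size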
Target sequence (P25779 123-467 limits assumed): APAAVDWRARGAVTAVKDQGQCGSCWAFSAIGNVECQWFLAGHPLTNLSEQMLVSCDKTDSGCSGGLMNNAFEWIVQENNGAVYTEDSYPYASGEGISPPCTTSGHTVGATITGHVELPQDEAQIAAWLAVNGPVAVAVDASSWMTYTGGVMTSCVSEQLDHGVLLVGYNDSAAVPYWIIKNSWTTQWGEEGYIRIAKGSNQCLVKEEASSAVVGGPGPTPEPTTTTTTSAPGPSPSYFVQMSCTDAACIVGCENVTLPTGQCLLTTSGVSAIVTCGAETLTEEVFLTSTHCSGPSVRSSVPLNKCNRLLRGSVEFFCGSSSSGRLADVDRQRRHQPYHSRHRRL
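Cruzain (1.5 nM) preincubated 15 min at RT with compound in 100 mM sodium acetate pH 5.5, 5 mM DTT, 0.01% Triton X-100. Reaction started with 2 uM Z-FR-AMC; AMC fluorescence (ex 360/em 450 nm) change over 60 s gave rate.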
Cruzain inh noDet – cruzain (T. cruzi) inhibition without detergent; purified cruzain, Z-FR-AMC fluorescence, no detergent; Potency, µM, for the others: max response, negative = inhibition, hits mostly inhibitors; hit rate 2.3% among 200,000; AID 1476;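 further: plate controls were enzyme without inhibitor for no effect and buffer without enzyme for full effect; nearly all actives have a fitted effect of over 40% in size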
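Detergent-free condition (0.00005% Triton X-100) in acetate buffer pH 5.5 with DTT. 1.5 nM enzyme and compound were pre-mixed 15 min, then 2 uM Z-FR-AMC substrate added; reaction progress from fluorescence change between first and third reads (60 s).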
Numbers without * were called inactive; ? = inconclusive. The call rests on the fitted dose curve; in most records, active means well fitted curve in the direction sought with a large enough effect; inconclusive means small, poorly fitted or top-dose-only effect, or another doubt; inactive means no such curve, though single readings can be large; an effect the other way counts as inactive or inconclusive. Potency means the concentration at half of the fitted maximal effect.

SMILES	Cruzain Triton	Cruzain inh noDet
O=S(=O)(c1ccc(F)cc1)n1ccc(-c2cccc(OCc3c(F)cccc3Cl)c2)n1	10.4%	-11.6%
O=C(CN1C(=O)NC2(CCc3ccccc3C2)C1=O)Nc1ccc(Cl)cc1F (stereo not drawn)	-1.6%	-7.3%
COc1ccc(NC(=O)C2CCC(CNS(=O)(=O)c3ccc(Br)s3)CC2)c(OC)c1 (stereo not drawn)	-3.8%	12.2%
COc1cc(OC)cc(-c2nc3ccccc3c(=O)n2OC(=O)c2ccc(Br)cc2)c1	-2.3%	25.1µM*
Cc1cc(SCC(=O)NCc2ccccc2Cl)nc(=O)[nH]1	-1.3%	-9.9%
CCOC(=O)C(CC)Sc1c(CC)cnc2c1c(=O)n(C)c(=O)n2C (stereo not drawn)	-1.0%	-15.4%
O=c1[nH]c(SCc2nc3c(cnn3-c3ccccc3)c(=O)[nH]2)nc2ccccc12	9.0%	0.0%
O=C(CSc1nnc(-c2ccc(Cl)cc2)o1)N1CCN(c2ccccc2)CC1	-6.7%	15.8µM*
Cc1cn(C)c(CC(=O)Nc2ccc(F)cc2Cl)c1C(=O)O	0.0%	-13.7%
O=C(Cn1c(=O)c2ccccc2n(CC(=O)Nc2ccc(Cl)cc2)c1=O)NCCc1ccccc1	-0.2%	12.6µM*
COc1ccccc1-n1c(SCC(=O)Nc2ccc(C)cc2)nc(O)cc1=O	-2.7%	5.1%
Cc1nc(NC(=O)c2ccccc2)sc1-c1csc(Nc2ccc(F)cc2)n1	-2.8%	15.8µM*
C=CCn1c(SCC(=O)NCc2ccco2)nc2sc3c(c2c1=O)CCCC3	-1.1%	-12.6%
CCCCCNS(=O)(=O)c1ccc(N2CCCCS2(=O)=O)cc1	0.3%	1.1%
COc1ccc(/C=C/C(=O)Nc2ccc(-c3nnc4n3CCCCC4)cc2)c(OC)c1	14.1µM*	-26.9%
O=C(NO)c1ccccc1	1.3%	-1.3%
CC1Cc2nc(SCC(=O)Nc3ccc4c(c3)OCO4)n(Cc3ccccc3)c(=O)c2S1 (stereo not drawn)	-2.1%	31.6µM*
Cc1ccc(C(=O)COC(=O)C2CC(=O)N(c3nc(-c4ccccc4)cs3)C2)cc1C (stereo not drawn)	2.2%	31.6µM*
O=C1c2cccnc2-c2ncccc21	-2.8%	-4.5%
O=C(CN1C(=O)CC(c2ccccc2)Sc2ccccc21)Nc1cccc(Cl)c1 (stereo not drawn)	-2.6%	-4.3%
Cc1cc2ccccc2nc1SCC(=O)Nc1nc(-c2ccccc2)cs1	4.4%	7.94µM*
CCCc1nnc2n1N=C(c1ccc(OC)c(OC)c1)CS2	-4.8%	9.3%
Nc1ccc(Oc2ccc3nc(-c4ccccc4)c(-c4ccc([N+](=O)[O-])cc4)nc3c2)cc1	6.3%	15.8µM*
COc1cccc(OC)c1C(=O)Nc1nc2c(s1)CCc1ccccc1-2	0.1%	6.7%
Cc1cccc(C)c1NC(=O)Cn1c(=O)n(CCC(=O)NCc2ccccc2Cl)c(=O)c2sccc21	-3.2%	-13.8%
SMILES	Cruzain Triton	Cruzain inh noDet
O=C(COc1ccccc1)Nc1nc2ccccc2[nH]1	-3.9%	-14.2%
Cc1cc(C)c(S(=O)(=O)n2cnc(C)c2)c(C)c1	1.2%	-1.5%
COc1ccccc1NS(=O)(=O)c1cc(NC(=O)Nc2cccc(C)c2)ccc1N1CCCCC1	-1.5%	5.01µM*
COc1ccc(NC(=O)c2cn(-c3ccccc3)nc2-c2ccc(C)cc2)cc1	-5.2%	-18.9%
CC(=O)c1ccc(NC(=O)c2c3c(nc4ccccc24)C(=O)N(C2CCCCC2)C3)cc1	-0.6%	-7.4%
CSCC[C@H](NC(=O)c1cc([N+](=O)[O-])ccc1Cl)c1nc2ccccc2[nH]1	22.4µM*	-6.9%
CC(=O)N1c2nc(C(C)C)nn2C2(CCCCC2)[C@@H]2CCCC[C@@H]21	-0.5%	0.4%
COc1ccc(CNC(=O)C(Cc2ccccc2)NS(=O)(=O)c2ccc3c(c2)CCN3C(C)=O)cc1 (stereo not drawn)	-4.1%	10.2%
CCc1ccc(CNC(=O)c2ccc3c(c2)nc2n3CCOC2)cc1	0.2%	63.1%
Cc1ccc(Cl)cc1NCc1nnc2n1CCCCC2	1.8%	-0.5%
O=C(CSc1nnc(-c2ccc(F)cc2)c2ccccc12)Nc1cccc(Cl)c1	-3.8%	15.8µM*
COc1cc(Cl)c(C)cc1NC(=O)Cn1ncc2c3ccccc3n(Cc3ccccc3)c2c1=O	-2.4%	-9.6%
Cc1cc(NC(=O)c2cc(-c3cccc(Cl)c3)on2)no1	4.7%	20µM*
CN(C)c1ccc(C(=O)c2ccc(N(C)C)cc2)cc1	-9.5%	-15.3%
Cc1cccc(C)c1NC(=O)CSc1nccn1C	-0.3%	-0.8%
COc1ccc(-c2cc(C)nc(SCc3cccc(C(=O)O)c3)n2)cc1	-11.5%	26.5%
COc1ccc(-c2csc(N3C(=N)SCC3=O)n2)cc1	2.8%	?
CC1=CC(=O)C2=C(C)C[C@@H]3OC(=O)[C@@H](C)[C@H]3C=C12	-1.0%	-7.1%
CCOc1ccc(S(=O)(=O)c2c(C(=O)c3ccc(C)c(C)c3)cnc3ccccc23)cc1	-2.7%	20µM*
CCOC(=O)c1ccc(NC(=O)C2CCCN(c3ncnc4onc(-c5ccc(F)cc5)c34)C2)cc1 (stereo not drawn)	-3.5%	1.7%
COc1ccc(-c2nn(CC(=O)Nc3ccc(Cl)c(Cl)c3)c(=O)c3ccccc23)cc1	-0.5%	7.94µM*
CN1CCN(c2ccccc2NC(=O)c2ccc(-c3ccc(Cl)cc3Cl)o2)CC1	-19.7%	0.6%
CCOC(=O)c1c(C)[nH]c(C)c1S(=O)(=O)N1CCCC(C(=O)NCc2ccc(N(C)C)cc2)C1 (stereo not drawn)	1.5%	8.2%
COc1ccc(N2CCN(c3ccc(-c4nc(-c5cccc(C)c5)no4)cc3[N+](=O)[O-])CC2)cc1	-3.8%	-4.1%
CCOC(=O)C1=C(c2ccccc2)NC(=S)NC1c1cc([N+](=O)[O-])ccc1OC (stereo not drawn)	0.4%	25.1µM*
SMILES	Cruzain Triton	Cruzain inh noDet
O=C(Nc1nccs1)c1cn(-c2ccccc2)nc1-c1ccccc1	-1.1%	-7.0%
O=C(Cn1nc2c(cc1=O)CCCC2)NCc1ccc(Cl)cc1	-0.6%	3.3%
COc1ccc(CNC(=O)c2cc(Nc3ccc(C)cc3C)nc3ccccc23)cc1	-10.5%	9.0%
CC(=O)N1c2ccc(S(=O)(=O)N3CCCCCC3)cc2CC1C(=O)NCc1ccccc1F (stereo not drawn)	2.0%	2.3%
Cc1c(O)c(CN2CCCCC2)cc2c3c(c(=O)oc12)CCC3	-28.8%	?
COc1cc(C2c3c(oc4ccccc4c3=O)C(=O)N2Cc2ccccc2Cl)ccc1O (stereo not drawn)	-0.7%	3.9%
CCCN(CCC)S(=O)(=O)c1ccc(C(=O)Nc2cc3oc4ccccc4c3cc2OC)cc1	-10.1%	15.8µM*
Cc1ccc(Cl)cc1NC(=O)Cn1c(=O)n(Cc2ccc(C(=O)NCc3ccc4c(c3)OCO4)cc2)c(=O)c2ccccc21	-2.2%	-21.8%
Cc1ccc(CN2C(=O)SC(Nc3ccc(Cl)cc3)C2=O)cc1 (stereo not drawn)	-7.8%	-3.9%
N#C/C(=C\c1ccc(O)c(O)c1)C(=O)OCCc1cccs1	-20.3%	5.5%
O=C(NCCc1ccc(Cl)cc1)c1ccc(CSCc2ccc(Cl)cc2)o1	-3.2%	-3.6%
